In ChEMBL document CHEMBL1857833, “Screening and optimization of specific chemical series against human African Trypanosomiasis (HAT)”:
Screen size: about 4,400 compounds; about 390 (8.9%) showed an effect of 50% or more. The entries come from a sample that favours strong results as a whole.

What follows are compounds tested on Trypanosoma brucei (assay: DNDI: Inhibition of Human African Trypanosomiasis, SBRI 427, in vitro at 2 ug.mL-1).
Format: functional

Question: Which “% inhibition” value does the source give for `CC1CN1/C(=N\O)c1ccc(Oc2ccc3oc4ccccc4c3c2)nc1` (stereo not given) here?
Answer: 68%

Question: Which “% inhibition” value does the source give for `Cc1ccc(/C(=N/O)N2CC2C)c(Oc2cccc3ccccc23)n1` (stereo not given) here?
Answer: 12%

Question: Which “% inhibition” value does the source give for `COc1ccc(OC)c(CCNCc2coc(-c3ccc(C)cc3)n2)c1` here?
Answer: 7%

Question: `Cc1ccc(/C(=N/O)N2CC2C)c(Oc2cccc(C(C)C)c2)n1` (stereo not given) was tested. Which “% inhibition” value did it give?
Answer: -6%

Question: How did the “% inhibition” value turn out when `COc1ccc(-c2nc(CNCCc3cc(OC)ccc3OC)co2)cc1` was run?
Answer: 7%

Question: How did the “% inhibition” value turn out when `COc1ccc(OC)c(CCNCc2coc(-c3ccc(C(C)(C)C)cc3)n2)c1` was run?
Answer: 74%

Question: How did the “% inhibition” value turn out when `Cc1cc(C)cc(Oc2ccc(/C(=N/O)N3CC3C)cn2)c1` (stereo not given) was run?
Answer: 3%

Question: `CC1CN1/C(=N\O)c1ccc(Oc2ccc3ccccc3c2)nc1` (stereo not given) was tested. Which “% inhibition” value did it give?
Answer: 8%

Question: For `COc1ccc(Oc2nc(C)ccc2/C(=N/O)N2CC2C)cc1` (stereo not given), which “% inhibition” value is on record?
Answer: 14%

Question: With `COc1ccc(OC)c(CCNCc2coc(-c3ccccc3C)n2)c1` as the compound, how does the “% inhibition” value read?
Answer: 11%
